# Assay results from the supplement of paper PMC8728848.
# About 410 targets per protein were measured; listed, in parts, are those with the strongest signals and a random draw of the rest.
# B1: GS13814A-bth-462-26-462 (Bacteroides thetaiotaomicron) (protein)
# chain: DDRDNLMVNDQIGLLHSTYTETEIFRGMDTPYQLFVIKSGKGKQETEVSISVDETVLQSYNTDNGTSIQLLPSDCYTILQPALRLNDSDYRKAFDIKWNADRLSDLLSTGKEYGLPIQMSVVQNFISADDERLKTIIVPTIKEPYLQMDVPGMSPVTDFMPTFGDLNERELFVKIRTNYSNDEDISFQIEVDPQLVIDYNTAHGTAYKMLPESSFTVDNKGVILTGMKETFIKIKYHKKGLIPEEGTYLFGDYVLPLRITSVSKYGISPDAASKLYTVKFQPDPIDKKGWSVIDFNNCCTQDGGWYLNMGWGVESLIDNNPGTQWLCRWDVKEPLPYYFVFDMGKEYTLFRFGFANPVAPAAHVWAGTSKAGYVEASIDNENWVKLKDWTSPKIGEPNVNMDVPATQARYIRFVITDTYPTYDGLRVSLGEVYAWGM
# Key:
# Experiment in all cases: glycan array binding signal (z-score within array); higher = stronger binding
# Settings in all cases: glycan notation: IUPAC condensed, linker removed
# [1] = target: Fuc(a1-2)Gal(b1-3)GalNAc(b1-3)Gal(a1-4)Gal(b1-4)Glc
# Outline: (§1)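 Arrays were curated from the Consortium for Functional Glycomics database, 3228 in total, and kept only where the protein sequence was available. Binding is expressed as a within-array Z-score. This score was averaged across arrays of the same protein sequence at different concentrations or buffers and across linkers, and negative values can be read as non-binding.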
# [2] = target: Fuc(a1-2)Gal(b1-3)GlcNAc(b1-3)[Neu5Ac(a2-6)Gal(b1-4)GlcNAc(b1-6)]Gal(b1-4)Glc
# Outline: as §1
# [3] = target: Fuc(a1-2)Gal(b1-3)[Fuc(a1-4)]GlcNAc(b1-2)Man(a1-3)[Fuc(a1-2)Gal(b1-3)[Fuc(a1-4)]GlcNAc(b1-2)Man(a1-6)]Man(b1-4)GlcNAc(b1-4)[Fuc(a1-6)]GlcNAc(b1-4)[Fuc(a1-6)]GlcNAc
# Outline: as §1
# [4] = target: Fuc(a1-2)Gal(b1-4)[Fuc(a1-3)]GlcNAc(b1-3)GalNAc
# Outline: as §1
# [5] = target: Fuc(a1-2)Gal6S(b1-3)GlcNAc6S
# Outline: as §1
# [6] = target: Fuc(a1-2)[Gal(a1-3)]Gal(b1-4)[Fuc(a1-3)]Glc
# Outline: as §1
# [7] = target: Fuc(a1-2)[Gal(a1-4)]Gal(b1-4)GlcNAc
# Outline: as §1
# [8] = target: Fuc(a1-2)[GalNAc(a1-3)]Gal(b1-3)GalNAc(b1-3)Gal(a1-4)Gal(b1-4)Glc
# Outline: as §1
# [9] = target: Fuc(a1-2)[GalNAc(a1-3)]Gal(b1-4)GlcNAc(b1-3)Gal(b1-4)GlcNAc(b1-3)Gal(b1-4)GlcNAc
# Outline: as §1
# [10] = target: Fuc(a1-2)[GalNAc(a1-3)]Gal(b1-4)GlcNAc(b1-3)GalNAc
# Outline: as §1
# [11] = target: Fuc(a1-2)[GalNAc(a1-3)]Gal(b1-4)[Fuc(a1-3)]GlcNAc(b1-3)GalNAc
# Outline: as §1
# [12] = target: Fuc(a1-3)[Gal(b1-4)]GlcNAc(b1-2)Man
# Outline: as §1
# [13] = target: Fuc(a1-3)[Gal3S(b1-4)]GlcNAc
# Outline: as §1
# [14] = target: Fuc(a1-3)[GalNAc(b1-4)]GlcNAc
# Outline: as §1
# [15] = target: Fuc(a1-4)GlcNAc
# Outline: as §1
# [16] = target: Gal(b1-3)GalNAc(b1-3)Gal
# Outline: as §1
# [17] = target: Gal(b1-3)GlcNAc(b1-3)Gal(b1-4)[Fuc(a1-3)]GlcNAc
# Outline: as §1
# [18] = target: Gal(b1-3)[Neu5Ac(b2-6)]GalNAc
# Outline: as §1
# [19] = target: Gal(b1-4)Glc6S
# Outline: as §1
# [20] = target: Gal(b1-4)GlcNAc(b1-3)Gal(b1-3)GlcNAc
# Outline: as §1
# [21] = target: Gal(b1-4)GlcNAc(b1-3)Gal(b1-4)GlcNAc(b1-2)[Gal(b1-4)GlcNAc(b1-3)Gal(b1-4)GlcNAc(b1-6)]Man(a1-6)[Gal(b1-4)GlcNAc(b1-3)Gal(b1-4)GlcNAc(b1-2)Man(a1-3)]Man(b1-4)GlcNAc(b1-4)GlcNAc
# Outline: as §1
# [22] = target: Gal(b1-4)GlcNAc(b1-3)Gal(b1-4)[Fuc(a1-3)]GlcNAc(b1-3)Gal(b1-4)[Fuc(a1-3)]GlcNAc
# Outline: as §1
# [23] = target: Gal(b1-4)GlcNAc(b1-3)[Gal(b1-4)GlcNAc(b1-6)]Gal(b1-4)GlcNAc
# Outline: as §1
# [24] = target: Gal(b1-4)GlcNAc(b1-3)[GlcNAc(b1-6)]Gal(b1-4)GlcNAc
# Outline: as §1
# [25] = target: Gal(b1-6)Gal
# Outline: as §1
# [26] = target: Gal3S(b1-4)Glc
# Outline: as §1
# [27] = target: Gal3S6S(b1-4)GlcNAc6S
# Outline: as §1
# [28] = target: GalNAc(b1-3)Gal
# Outline: as §1
# [29] = target: GalNAc(b1-3)Gal(a1-4)Gal(b1-4)GlcNAc
# Outline: as §1
# [30] = target: GalNAc(b1-6)GalNAc
# Outline: as §1
# [31] = target: GlcNAc(b1-3)Gal(b1-4)GlcNAc(b1-3)Gal(b1-4)GlcNAc(b1-2)[GlcNAc(b1-3)Gal(b1-4)GlcNAc(b1-3)Gal(b1-4)GlcNAc(b1-6)]Man(a1-6)[GlcNAc(b1-3)Gal(b1-4)GlcNAc(b1-3)Gal(b1-4)GlcNAc(b1-2)Man(a1-3)]Man(b1-4)GlcNAc(b1-4)[Fuc(a1-6)]GlcNAc
# Outline: as §1
# [32] = target: GlcNAc(b1-3)Gal(b1-4)GlcNAc(b1-3)Gal(b1-4)GlcNAc(b1-3)Gal(b1-4)GlcNAc(b1-2)Man(a1-3)[GlcNAc(b1-3)Gal(b1-4)GlcNAc(b1-3)Gal(b1-4)GlcNAc(b1-3)Gal(b1-4)GlcNAc(b1-2)Man(a1-6)]Man(b1-4)GlcNAc(b1-4)GlcNAc
# Outline: as §1
# [33] = target: GlcNAc(b1-3)Gal(b1-4)GlcNAc(b1-3)Gal(b1-4)GlcNAc(b1-3)Gal(b1-4)GlcNAc(b1-3)Gal(b1-4)GlcNAc(b1-2)Man(a1-3)[GlcNAc(b1-3)Gal(b1-4)GlcNAc(b1-3)Gal(b1-4)GlcNAc(b1-3)Gal(b1-4)GlcNAc(b1-3)Gal(b1-4)GlcNAc(b1-2)Man(a1-6)]Man(b1-4)GlcNAc(b1-4)[Fuc(a1-6)]GlcNAc
# Outline: as §1
# [34] = target: GlcNAc(b1-3)[GlcNAc(b1-6)]Gal(b1-4)GlcNAc
# Outline: as §1
# [35] = target: Kdn(a2-3)Gal(b1-3)GalNAc
# Outline: as §1
# [36] = target: Man(a1-3)[Man(a1-6)]Man
# Outline: as §1
# [37] = target: Man(a1-3)[Man(a1-6)]Man(a1-6)[Man(a1-3)]Man
# Outline: as §1
# [38] = target: Man(a1-6)Man
# Outline: as §1
# [39] = target: Neu5Ac(a2-3)Gal(b1-3)]Neu5Ac(a2-3)Gal(b1-4)]GlcNAc
# Outline: as §1
# [40] = target: Neu5Ac(a2-3)Gal(b1-4)Glc
# Outline: as §1
# [41] = target: Neu5Ac(a2-3)Gal(b1-4)GlcNAc(b1-3)Gal
# Outline: as §1
# [42] = target: Neu5Ac(a2-3)Gal(b1-4)GlcNAc(b1-3)Gal(b1-4)[Fuc(a1-3)]GlcNAc
# Outline: as §1
# [43] = target: Neu5Ac(a2-3)Gal(b1-4)GlcNAc(b1-3)GalNAc
# Outline: as §1
# [44] = target: Neu5Ac(a2-3)Gal(b1-4)[Fuc(a1-3)]GlcNAc(b1-3)Gal(b1-4)GlcNAc
# Outline: as §1
# [45] = target: Neu5Ac(a2-3)Gal(b1-4)[Fuc(a1-3)]GlcNAc(b1-3)GalNAc
# Outline: as §1
# [46] = target: Neu5Ac(a2-3)[GalNAc(b1-4)]Gal(b1-4)GlcNAc(b1-3)GalNAc
# Outline: as §1
# [47] = target: Neu5Ac(a2-6)Gal(b1-4)GlcNAc
# Outline: as §1
# [48] = target: Neu5Ac(a2-6)Gal(b1-4)GlcNAc(b1-2)Man(a1-3)[GlcNAc(b1-2)Man(a1-6)]Man(b1-4)GlcNAc(b1-4)GlcNAc
# Outline: as §1
# [49] = target: Neu5Ac(a2-6)Gal(b1-4)GlcNAc(b1-3)Gal(b1-4)GlcNAc(b1-3)[Neu5Ac(a2-6)Gal(b1-4)GlcNAc(b1-3)Gal(b1-4)GlcNAc(b1-6)]GalNAc
# Outline: as §1
# [50] = target: Neu5Ac(a2-6)Gal(b1-4)GlcNAc(b1-3)Gal(b1-4)GlcNAc(b1-6)[Gal(b1-3)]GalNAc
# Outline: as §1
# [51] = target: Neu5Ac(a2-8)Neu5Ac(a2-3)Gal(b1-4)GlcNAc
# Outline: as §1
# [52] = target: Neu5Ac(a2-8)Neu5Ac(a2-8)Neu5Ac(a2-3)Gal(b1-4)Glc
# Outline: as §1
# [53] = target: Neu5Gc(a2-3)Gal(b1-4)GlcNAc
# Outline: as §1
# [54] = target: Neu5Gc(a2-8)Neu5Ac(a2-3)Gal(b1-4)GlcNAc
# Outline: as §1
binder,measurement,setting,value
B1,glycan array binding signal (z-score),[1],-0.308
same,glycan array binding signal (z-score),[2],-0.718
same,glycan array binding signal (z-score),[3],0.703
same,glycan array binding signal (z-score),[4],2.19
same,glycan array binding signal (z-score),[5],3.15
same,glycan array binding signal (z-score),[6],0.027
same,glycan array binding signal (z-score),[7],1.11
same,glycan array binding signal (z-score),[8],1.01
same,glycan array binding signal (z-score),[9],-0.363
same,glycan array binding signal (z-score),[10],-0.276
same,glycan array binding signal (z-score),[11],2.42
same,glycan array binding signal (z-score),[12],0.981
same,glycan array binding signal (z-score),[13],1.23
same,glycan array binding signal (z-score),[14],2.12
same,glycan array binding signal (z-score),[15],14.3
same,glycan array binding signal (z-score),[16],0.61
same,glycan array binding signal (z-score),[17],0.725
same,glycan array binding signal (z-score),[18],-0.165
same,glycan array binding signal (z-score),[19],-0.019
same,glycan array binding signal (z-score),[20],-0.895
same,glycan array binding signal (z-score),[21],-0.241
same,glycan array binding signal (z-score),[22],0.104
same,glycan array binding signal (z-score),[23],-0.298
same,glycan array binding signal (z-score),[24],-0.604
same,glycan array binding signal (z-score),[25],0.332
same,glycan array binding signal (z-score),[26],-0.952
same,glycan array binding signal (z-score),[27],2.45
same,glycan array binding signal (z-score),[28],-0.506
same,glycan array binding signal (z-score),[29],2.74
same,glycan array binding signal (z-score),[30],-0.44
same,glycan array binding signal (z-score),[31],0.296
same,glycan array binding signal (z-score),[32],-0.256
same,glycan array binding signal (z-score),[33],1.41
same,glycan array binding signal (z-score),[34],-0.285
same,glycan array binding signal (z-score),[35],0.216
same,glycan array binding signal (z-score),[36],0.087
same,glycan array binding signal (z-score),[37],-1
same,glycan array binding signal (z-score),[38],0.563
same,glycan array binding signal (z-score),[39],2.12
same,glycan array binding signal (z-score),[40],2.85
same,glycan array binding signal (z-score),[41],-0.359
same,glycan array binding signal (z-score),[42],-1.35
same,glycan array binding signal (z-score),[43],-0.818
same,glycan array binding signal (z-score),[44],2.69
same,glycan array binding signal (z-score),[45],2.14
same,glycan array binding signal (z-score),[46],-1.22
same,glycan array binding signal (z-score),[47],-0.069
same,glycan array binding signal (z-score),[48],0.48
same,glycan array binding signal (z-score),[49],-1.35
same,glycan array binding signal (z-score),[50],-0.806
same,glycan array binding signal (z-score),[51],-1.27
same,glycan array binding signal (z-score),[52],-1.35
same,glycan array binding signal (z-score),[53],1.47
same,glycan array binding signal (z-score),[54],-0.879
